Data as given in PubChem BioAssay (NCATS).
Inconclusive results are not listed. The source made the active and inactive calls. Unless noted, calls follow the shape of the dose curve; as a rule, active = well fitted curve in the direction sought with a large enough effect; inconclusive = small, poorly fitted or top-dose-only effect, or another doubt; inactive = no such curve, though single readings can be large; an effect the other way counts as inactive or inconclusive.

Experiments:
[1] = NS1 protein of Zika virus - qHTS assay to identify small molecule inhibitors in human HEK 293 cells (AID 1347053); also: series mostly up to about 46 µM; nearly all actives have a fitted effect of over 55% in size
Outline: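 In this cell-based screen, HEK 293 cultures received compound for one hour before Zika MR766 at MOI = 0.5. NS1 was quantified 24 hours later by TR-FRET, normalized to virus-free wells and infected wells.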

[2] = qHTS of pediatric cancer cell lines to identify multiple opportunities for drug repurposing: Primary screen for TC32 cells (AID 1347089); also: nearly all actives have a fitted effect of over 60% in size
Outline: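 TC32 cells, 500-1,000/well in growth medium, compound-treated 48 h at 37 °C; viability from CellTiter-Glo luminescence. Primary screen: MIPE 11-point (0.78 nM–46 µM final), NPC 8-point (0.59 nM–46 µM final); confirmatory at 11-point dilutions.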

[3] = qHTS of pediatric cancer cell lines to identify multiple opportunities for drug repurposing: Primary screen for DAOY cells (AID 1347090); also: series mostly up to about 46 µM; nearly all actives have a fitted effect of over 55% in size
Outline: (§1)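 Viability measured as metabolically active cells via CellTiter-Glo luminescence following 48 hours of compound exposure, 11-point dilutions in confirmatory testing. 500-1,000 cells/well plated 5 hours before dosing; controls were DMSO and 2.3 µM bortezomib.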

[4] = qHTS of pediatric cancer cell lines to identify multiple opportunities for drug repurposing: Primary screen for SJ-GBM2 cells (AID 1347091)
Outline: as §1

[5] = qHTS of pediatric cancer cell lines to identify multiple opportunities for drug repurposing: Primary screen for A673 cells (AID 1347092); also: nearly all actives have a fitted effect of over 45% in size
Outline: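 A673 cells (500-1,000 cells/well) were treated 48 hours at 37 degrees C with compounds at 11-point (0.78 nM to 46 µM) or 8-point (0.59 nM to 46 µM) dilutions. Viability read by CellTiter-Glo luminescence; concentration-response curves fitted.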

[6] = qHTS of pediatric cancer cell lines to identify multiple opportunities for drug repurposing: Primary screen for SK-N-MC cells (AID 1347093); also: series mostly up to about 46 µM
Outline: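 Metabolically active cells were quantified by ATP-dependent luminescence (CellTiter-Glo, 15 min at room temperature) following 48 h treatment. Cells had been plated at 500-1,000 per well and settled for 5 h beforehand.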

[7] = qHTS of pediatric cancer cell lines to identify multiple opportunities for drug repurposing: Primary screen for BT-37 cells (AID 1347094); also: series mostly up to about 57 µM
Outline: (§2)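 Cells seeded at 500-1,000 cells/well in growth media, rested 5 hours at 37 degrees C, 5% CO2, then dosed; MIPE compounds at 11-point (from 0.78 nM) and NPC at 8-point (from 0.59 nM) final concentrations. Viability by CellTiter-Glo luminescence after 48 hours.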

[8] = qHTS of pediatric cancer cell lines to identify multiple opportunities for drug repurposing: Primary screen for NB-EBc1 cells (AID 1347095)
Outline: as §2

[9] = qHTS of pediatric cancer cell lines to identify multiple opportunities for drug repurposing: Primary screen for U-2 OS cells (AID 1347096); also: nearly all actives have a fitted effect of over 50% in size
Outline: (§3)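 Viability after 48 h compound treatment at 37C, 500-1,000 cells/well, read as ATP luminescence with CellTiter-Glo. Primary screens used 11-point (MIPE, 0.78 nM-46 µM) or 8-point (NPC, 0.59 nM-46 µM) final concentrations; follow-up screens used 11-point dilutions.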

[10] = qHTS of pediatric cancer cell lines to identify multiple opportunities for drug repurposing: Primary screen for Saos-2 cells (AID 1347097); also: nearly all actives have a fitted effect of over 40% in size
Outline: as §2

[11] = qHTS of pediatric cancer cell lines to identify multiple opportunities for drug repurposing: Primary screen for SK-N-SH cells (AID 1347098);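 also: DMSO served as neutral control and bortezomib at 2.3 µM as positive control; nearly all actives have a fitted effect of over 65% in size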
Outline: (§4)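 Cells (500-1,000/well) rested 5 h, then received compounds for 48 h; metabolically active cells were measured by CellTiter-Glo luminescence. Final concentrations spanned up to 46 µM (MIPE, 11-point) or 0.59 nM-46 µM (NPC, 8-point) in primary screens, 11-point in follow-ups.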

[12] = qHTS of pediatric cancer cell lines to identify multiple opportunities for drug repurposing: Primary screen for NB1643 cells (AID 1347099); also: nearly all actives have a fitted effect of over 50% in size
Outline: as §2

[13] = qHTS of pediatric cancer cell lines to identify multiple opportunities for drug repurposing: Primary screen for LAN-5 cells (AID 1347100)
Outline: as §3

[14] = qHTS of pediatric cancer cell lines to identify multiple opportunities for drug repurposing: Primary screen for BT-12 cells (AID 1347101); also: nearly all actives have a fitted effect of over 25% in size
Outline: as §4

[15] = qHTS of pediatric cancer cell lines to identify multiple opportunities for drug repurposing: Primary screen for Rh18 cells (AID 1347102); also: nearly all actives have a fitted effect of over 65% in size
Outline: as §3

[16] = qHTS of pediatric cancer cell lines to identify multiple opportunities for drug repurposing: Primary screen for OHS-50 cells (AID 1347103); also: nearly all actives have a fitted effect of over 40% in size
Outline: as §4

[17] = molecular target: T1, Tyrosine-protein phosphatase non-receptor type substrate 1 (Homo sapiens) + Leukocyte surface antigen CD47 (Homo sapiens) (UniProt P78324+Q08722); assay: CD47-SIRPalpha protein protein interaction - HTRF assay qHTS validation (AID 1347058; active = well fitted curve in the direction sought with a large enough effect in the signal ratio, not every such curve was filed as active; the % refers to the signal ratio; also: series mostly up to about 38 µM)
Outline: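 Soluble extracellular domains (6His-CD47, Avi-tag-biotinylated SIRPalpha) in PBS pH 7.4 with 0.05% IGEPAL CA-630. Compounds were preincubated 30 min at RT with CD47 and anti-His-Eu, then SIRPalpha and SAV-XL665 were added. TR-FRET 665/615 ratio.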

[18] = molecular target: T1, Tyrosine-protein phosphatase non-receptor type substrate 1 (Homo sapiens) + Leukocyte surface antigen CD47 (Homo sapiens); assay: CD47-SIRPalpha protein protein interaction - Alpha assay qHTS validation (AID 1347059);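 also: bead proximity luminescence from CD47 binding SIRPalpha after compound preincubation with SIRPalpha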
Outline: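 SIRPalpha-biotin 25 nM + cpd, 30 min RT, dark; add CD47-His 12.5 nM, 30 min; add Ni-NTA/SAV beads 10 ug/mL, 30 min; AlphaScreen. Buffer PBS pH 7.4 + 0.05% IGEPAL CA-630. Non-biotinylated SIRPalpha as control inhibitor.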

[19] = molecular target: Parathyroid hormone/parathyroid hormone-related peptide receptor (Homo sapiens) (UniProt Q03431); assay: qHTS for PTHR1 Agonists: Optimization Screen against the NCGC LOPAC library (AID 1347079);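 also: GloSensor cAMP luminescence in HEK-293 GP2 cells expressing human PTHR1 with IBMX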
Outline: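 HEK-293 GP2 cells, PTHR1 + GloSensor cAMP; 3000 cells/well, o/n. Luciferin + IBMX 0.5mM each (stock), 1 hr 37C. Cpd titration, 1 hr 37C. Lum after 15 min RT. Ctrl M-PTH(1-15) top 10uM.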

[20] = qHTS of pediatric cancer cell lines to identify multiple opportunities for drug repurposing: Primary screen for RD cells (AID 1347104); also: nearly all actives have a fitted effect of over 55% in size
Outline: as §2

Measured: Potency

Chain of Parathyroid hormone/parathyroid hormone-related peptide receptor (Homo sapiens) (Q03431 whole entry, looked up): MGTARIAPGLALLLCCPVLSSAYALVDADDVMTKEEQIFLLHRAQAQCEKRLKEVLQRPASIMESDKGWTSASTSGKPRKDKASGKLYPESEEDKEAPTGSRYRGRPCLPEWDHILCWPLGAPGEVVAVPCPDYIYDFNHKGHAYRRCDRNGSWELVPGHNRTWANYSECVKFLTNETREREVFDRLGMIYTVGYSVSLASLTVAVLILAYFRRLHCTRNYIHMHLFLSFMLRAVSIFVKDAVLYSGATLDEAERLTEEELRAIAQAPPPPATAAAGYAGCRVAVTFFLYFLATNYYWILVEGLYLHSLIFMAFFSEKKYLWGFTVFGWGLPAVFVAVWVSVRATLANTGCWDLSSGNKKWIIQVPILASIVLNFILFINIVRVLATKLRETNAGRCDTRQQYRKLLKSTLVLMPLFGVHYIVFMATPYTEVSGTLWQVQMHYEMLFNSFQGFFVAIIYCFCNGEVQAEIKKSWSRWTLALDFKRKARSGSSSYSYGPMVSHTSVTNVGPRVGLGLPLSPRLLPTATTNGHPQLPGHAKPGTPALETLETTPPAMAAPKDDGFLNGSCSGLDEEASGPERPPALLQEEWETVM
T1 sequence (P78324 whole entry, looked up, the tested form may be a part): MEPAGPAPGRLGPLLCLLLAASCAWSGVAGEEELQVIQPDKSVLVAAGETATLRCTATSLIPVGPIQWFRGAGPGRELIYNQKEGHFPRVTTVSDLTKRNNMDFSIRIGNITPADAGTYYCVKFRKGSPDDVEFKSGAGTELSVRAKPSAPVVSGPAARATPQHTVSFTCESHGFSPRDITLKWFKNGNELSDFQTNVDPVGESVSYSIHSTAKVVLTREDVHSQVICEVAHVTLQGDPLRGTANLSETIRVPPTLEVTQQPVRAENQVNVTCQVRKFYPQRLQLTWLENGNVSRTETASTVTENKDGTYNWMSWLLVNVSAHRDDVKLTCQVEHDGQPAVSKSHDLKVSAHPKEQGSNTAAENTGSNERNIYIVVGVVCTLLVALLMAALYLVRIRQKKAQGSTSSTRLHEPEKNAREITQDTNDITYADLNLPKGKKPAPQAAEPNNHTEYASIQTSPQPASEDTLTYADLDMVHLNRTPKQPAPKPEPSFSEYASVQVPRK
T1 sequence (Q08722 whole entry, looked up, the tested form may be a part): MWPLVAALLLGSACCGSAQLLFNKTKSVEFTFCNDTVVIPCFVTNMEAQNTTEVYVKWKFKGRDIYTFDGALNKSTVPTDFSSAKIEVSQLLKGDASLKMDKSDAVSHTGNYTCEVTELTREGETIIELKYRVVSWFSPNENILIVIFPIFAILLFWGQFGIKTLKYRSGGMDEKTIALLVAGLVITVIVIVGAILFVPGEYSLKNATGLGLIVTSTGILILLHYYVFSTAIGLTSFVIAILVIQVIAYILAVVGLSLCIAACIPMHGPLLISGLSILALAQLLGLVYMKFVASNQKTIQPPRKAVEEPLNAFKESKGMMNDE

Cc1nc2n(c(=O)c1CCN1CCC(c3noc4cc(F)ccc34)CC1)CCC[C@H]2O
not listed: [17] | [18] | [19] | [20]
inactive: all other assays above

CC[C@H](C)C(=O)O[C@H]1CCC=C2C=C[C@H](C)[C@H](CC[C@@H]3C[C@@H](O)CC(=O)O3)[C@H]21
inactive: [1] | [17] | [18] | [19]

CC(=O)O[C@H]1C[C@@H]2CC[C@@H]3[C@H](CC[C@@]4(C)[C@H]3C[C@H]([N+]3(C)CCCCC3)[C@@H]4OC(C)=O)[C@@]2(C)C[C@@H]1[N+]1(C)CCCCC1
inactive: [1] | [17] | [18] | [19]

CCC(NC(C)C)C(O)c1ccc(O)c(O)c1 (centres undefined)
inactive: [1] | [18]

C[C@]12CC[C@@H]3c4ccc(O)cc4CC[C@H]3[C@@H]1CC[C@@H]2O
inactive: [1] | [19]

CC(CCc1ccccc1)NCC(O)c1ccc(O)c(C(N)=O)c1 (centres undefined)
inactive: [1] | [17] | [18] | [19]

C[C@@H]1C(=O)NC2=Nc3cccc(Cl)c3CN21
inactive: [1] | [17] | [18] | [19]

O=C(O)c1cc2cc(Cc3cccnc3)ccc2o1
inactive: [1] | [17] | [18] | [19]

CCOC(=O)c1cccc(N)c1
not listed: [17] | [18] | [19] | [20]
inactive: all other assays above

CC(=O)CC(c1ccc([N+](=O)[O-])cc1)c1c(O)c2ccccc2oc1=O (centres undefined)
not listed: [17] | [18] | [19]
inactive: all other assays above

Cc1cc(=O)n(-c2ccccc2)n1C
not listed: [17] | [18] | [19]
inactive: all other assays above

COC(=O)[C@H]1[C@H]2C[C@H]3c4[nH]c5ccccc5c4CCN3C[C@H]2CC[C@@H]1O
inactive: [1] | [19]

CC1(C)O[C@@H]2C[C@H]3[C@@H]4C[C@H](F)C5=CC(=O)CC[C@]5(C)[C@H]4[C@@H](O)C[C@]3(C)[C@]2(C(=O)CO)O1
not listed: [17] | [18] | [19]
inactive: all other assays above
